Test results from PubChem BioAssay.
Inconclusive results are not listed. Active and inactive are the calls of the source.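 How the source made its calls, unless noted: active means thallium flux through the channel raised or lowered by more than 3 SD from vehicle-only wells, actives on both sides; inactive means the rest.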

Experiments:
[1] = growth inhibition of DIPG glioma cells, dose response, cell-based, SU-DIPG-XVII, MIPE5.0, CellTiter-Glo, qHTS (AID 1347060; cut-off not given, nearly all actives have AC50 up to about 26 µM); conditions: SU-DIPG-XVII viability, CellTiter-Glo ATP luminescence
[2] = growth inhibition of DIPG glioma cells, dose response, cell-based, JHH-DIPG-1, MIPE4.0, CellTiter-Glo, qHTS (AID 1347062; cut-off not given, nearly all actives have AC50 up to about 27 µM;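 on AC50: cells exposed to compound for two days before readout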); conditions: JHH-DIPG-1 viability, CellTiter-Glo ATP luminescence
[3] = growth inhibition of DIPG glioma cells, dose response, cell-based, SU-DIPG-IV, MIPE4.0, CellTiter-Glo, qHTS (AID 1347063; cut-off not given, nearly all actives have AC50 up to about 30 µM;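 further: compound exposure lasted 48 hours before the viability readout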); conditions: SU-DIPG-IV viability, CellTiter-Glo ATP luminescence
[4] = growth inhibition of DIPG glioma cells, dose response, cell-based, SU-DIPG-XIII, MIPE5.0, CellTiter-Glo, qHTS (AID 1347064; cut-off not given, nearly all actives have AC50 up to about 23 µM); conditions: SU-DIPG-XIII viability, CellTiter-Glo ATP luminescence
[5] = viability loss in pontine glioma line – cell-based, SU-DIPG-XXV, MIPE5.0, CellTiter-Glo, qHTS, dose response (AID 1347065; cut-off not given, nearly all actives have AC50 up to about 26 µM;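 further: cells exposed to compound for 48 hours before ATP readout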); conditions: CellTiter-Glo ATP luminescence
[6] = SU-DIPG-VI glioma cell viability, MIPE4.0 library, CellTiter-Glo luminescence, qHTS (AID 1347066; cut-off not given, nearly all actives have AC50 up to about 30 µM;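 further: cells exposed to compound for 48 hours before readout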); conditions: CellTiter-Glo ATP luminescence
[7] = JHH-DIPG-1 glioma cell viability, MIPE5.0 library, CellTiter-Glo luminescence, qHTS (AID 1347067; cut-off not given, nearly all actives have AC50 up to about 26 µM;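 further: cells exposed to compound for 48 hours before readout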); conditions: JHH-DIPG-1 glioma viability, CellTiter-Glo ATP luminescence
[8] = SU-DIPG-XXV glioma cell viability, MIPE5.0 library, qHTS (AID 1347068; cut-off not given, nearly all actives have IC50 up to about 30 µM)
F380Y/beta1 = assay: modulators of BK channel variants, profiling panel, selectivity assay, cell-based, U2OS BacMam, thallium flux, beta subunits (AID 1259406); conditions: at 30 µM;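 further: initial slope of Thallos dye fluorescence rise after thallium is added; log ratio against the mean of 0.3% DMSO vehicle wells on the same plate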
F380Y/beta4 = assay: as above; conditions: at 30 µM
R275C/beta4 = assay: as above; conditions: at 30 µM
R275C/Slo1WT/beta2 = assay: as above; conditions: at 30 µM
[9] = molecular target: ATP-dependent translocase ABCB1 (Homo sapiens) (UniProt P08183); assay: MDR1 (ABCB1) efflux transporter inhibition, cell-based (AID 377; in the data active means fluorescence slope change above about 50%); conditions: MDR1-expressing cells, fluorescent substrate accumulation slope; stronger effect = higher value; concentration not given here
Chain of ATP-dependent translocase ABCB1 (Homo sapiens) (P08183 whole entry, looked up): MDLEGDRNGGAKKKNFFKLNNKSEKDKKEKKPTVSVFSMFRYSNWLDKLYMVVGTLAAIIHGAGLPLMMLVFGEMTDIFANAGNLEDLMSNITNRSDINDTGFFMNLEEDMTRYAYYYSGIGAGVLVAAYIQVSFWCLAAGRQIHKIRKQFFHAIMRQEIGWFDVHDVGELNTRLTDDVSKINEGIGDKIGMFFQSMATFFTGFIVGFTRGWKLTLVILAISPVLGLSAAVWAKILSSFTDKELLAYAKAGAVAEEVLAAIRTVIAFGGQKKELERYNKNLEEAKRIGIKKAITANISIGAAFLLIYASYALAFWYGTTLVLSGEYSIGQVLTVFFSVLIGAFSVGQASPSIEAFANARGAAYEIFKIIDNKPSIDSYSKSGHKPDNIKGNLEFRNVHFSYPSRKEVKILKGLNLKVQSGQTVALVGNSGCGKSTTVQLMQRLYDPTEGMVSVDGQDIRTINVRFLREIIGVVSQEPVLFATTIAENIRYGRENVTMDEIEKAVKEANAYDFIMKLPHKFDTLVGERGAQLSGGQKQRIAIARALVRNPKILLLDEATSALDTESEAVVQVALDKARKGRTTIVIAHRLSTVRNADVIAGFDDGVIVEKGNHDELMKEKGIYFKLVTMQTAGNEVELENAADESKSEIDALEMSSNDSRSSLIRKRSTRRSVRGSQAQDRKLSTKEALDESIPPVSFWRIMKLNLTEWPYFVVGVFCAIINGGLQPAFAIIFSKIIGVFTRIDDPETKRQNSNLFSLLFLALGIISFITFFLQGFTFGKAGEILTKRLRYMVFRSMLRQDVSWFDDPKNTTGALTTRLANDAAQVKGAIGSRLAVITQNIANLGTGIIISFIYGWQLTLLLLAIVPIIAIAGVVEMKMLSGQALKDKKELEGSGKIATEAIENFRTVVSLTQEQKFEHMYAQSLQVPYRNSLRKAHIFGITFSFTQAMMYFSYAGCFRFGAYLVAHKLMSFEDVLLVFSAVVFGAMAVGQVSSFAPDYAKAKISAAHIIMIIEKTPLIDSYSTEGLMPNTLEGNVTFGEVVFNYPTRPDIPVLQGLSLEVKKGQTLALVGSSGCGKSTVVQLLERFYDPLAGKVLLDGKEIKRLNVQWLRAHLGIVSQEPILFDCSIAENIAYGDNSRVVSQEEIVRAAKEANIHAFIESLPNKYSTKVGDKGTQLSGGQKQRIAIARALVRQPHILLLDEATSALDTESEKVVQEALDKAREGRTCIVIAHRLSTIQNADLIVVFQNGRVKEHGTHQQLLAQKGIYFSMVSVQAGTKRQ

[10] = reducers of polyQ inclusions in PC12 cells, cell-based, NGF-treated PC12, GFPQ80 (AID 1614); conditions: PC12 NGF-treated GFP-polyQ80 inclusion reduction;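 further: lower means fewer inclusions and 0 means no inclusions at all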
[11] = system: Aerobactin synthetase IucA (Klebsiella pneumoniae); assay: IucA aerobactin synthetase inhibitors, biochemical, Tocris library, absorbance (AID 1345561; call rule not given here;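 further: 100% = enzyme without compound and 0% = no enzyme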); conditions: purified IucA enzyme assay, absorbance (OD) read-out; stronger effect = lower value;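 tested at 8 µM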
[12] = growth inhibition of DIPG glioma cells, dose response, cell-based, SU-DIPG-XIII, MIPE4.0, CellTiter-Glo, qHTS (AID 1347061; cut-off not given, nearly all actives have AC50 up to about 37 µM;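 further: cells exposed to compound for 48 hours before readout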); conditions: SU-DIPG-XIII viability, CellTiter-Glo ATP luminescence

NC(=O)c1cccnc1
inactive: outcome [1] | outcome [2] | outcome [3] | outcome [4] | outcome [5] | outcome [6] | outcome [7] | outcome [8] | log fold change Tl+ flux (F380Y/beta1) -0.0163 | log fold change Tl+ flux (F380Y/beta4) 0.00589 | log fold change Tl+ flux (R275C/beta4) 0.0149 | log fold change Tl+ flux (R275C/Slo1WT/beta2) 0.0115

CC(C)NCC(O)COc1cccc2[nH]ccc12 (stereo unspecified)
inactive: remaining activity [11] 101% | log fold change Tl+ flux (F380Y/beta1) 0.0264 | log fold change Tl+ flux (F380Y/beta4) 0.000781 | log fold change Tl+ flux (R275C/beta4) -0.00429 | log fold change Tl+ flux (R275C/Slo1WT/beta2) 0.017
active: fluorescence slope change [9] 68.5%
2: inclusion score [10]

COc1cc(Cc2cnc(N)nc2N)cc(OC)c1OC
inactive: log fold change Tl+ flux (F380Y/beta1) 0.057 | log fold change Tl+ flux (F380Y/beta4) 0.0143 | log fold change Tl+ flux (R275C/beta4) 0.00256 | log fold change Tl+ flux (R275C/Slo1WT/beta2) 0.00876
2: inclusion score [10]

N=c1nc(N2CCCCC2)cc(N)n1O
inactive: remaining activity [11] 109% | outcome [12] | outcome [2] | outcome [3] | outcome [6] | log fold change Tl+ flux (F380Y/beta1) 0.0169 | log fold change Tl+ flux (F380Y/beta4) -0.0416 | log fold change Tl+ flux (R275C/beta4) 0.0196 | log fold change Tl+ flux (R275C/Slo1WT/beta2) 0.0414
1: inclusion score [10]

CC(C(=O)O)c1cccc(C(=O)c2ccccc2)c1 (stereo unspecified)
inactive: outcome [1] | outcome [3] | outcome [4] | outcome [5] | outcome [6] | outcome [7] | log fold change Tl+ flux (F380Y/beta1) -0.011 | log fold change Tl+ flux (F380Y/beta4) 0.0138 | log fold change Tl+ flux (R275C/beta4) 0.00182 | log fold change Tl+ flux (R275C/Slo1WT/beta2) -0.0223
active: fluorescence slope change [9] 70.4%
2: inclusion score [10]

CC(C)OC(=O)C(C)(C)Oc1ccc(C(=O)c2ccc(Cl)cc2)cc1
inactive: outcome [2] | outcome [3] | outcome [4] | outcome [7] | outcome [8] | log fold change Tl+ flux (F380Y/beta1) -0.0557 | log fold change Tl+ flux (F380Y/beta4) 0.00294 | log fold change Tl+ flux (R275C/beta4) 0.00518 | log fold change Tl+ flux (R275C/Slo1WT/beta2) 0.0641
0: inclusion score [10]

CN1C(=O)CC[C@H]1c1cccnc1
2: inclusion score [10]
active: fluorescence slope change [9] 94.5%

CN(C)C(=O)C(CCN1CCC(O)(c2ccc(Cl)cc2)CC1)(c1ccccc1)c1ccccc1
active: AC50 [2] 20.9 µM | log fold change Tl+ flux (F380Y/beta1) 0.203 | log fold change Tl+ flux (F380Y/beta4) 0.119
inactive: remaining activity [11] 118% | outcome [12] | outcome [3] | outcome [4] | outcome [7] | outcome [8] | log fold change Tl+ flux (R275C/beta4) -0.104 | log fold change Tl+ flux (R275C/Slo1WT/beta2) 0.0159

COc1ccc2cc([C@H](C)C(=O)O)ccc2c1
inactive: remaining activity [11] 75.8% | outcome [1] | outcome [12] | outcome [2] | outcome [3] | outcome [6] | outcome [7] | outcome [8] | log fold change Tl+ flux (F380Y/beta1) 0.0107 | log fold change Tl+ flux (F380Y/beta4) -0.000569 | log fold change Tl+ flux (R275C/beta4) -0.0294 | log fold change Tl+ flux (R275C/Slo1WT/beta2) 0.0377
2: inclusion score [10]

CNCCCN1c2ccccc2CCc2ccccc21
inactive: log fold change Tl+ flux (F380Y/beta1) 0.022 | log fold change Tl+ flux (R275C/beta4) 0.123 | log fold change Tl+ flux (R275C/Slo1WT/beta2) -0.0879
active: log fold change Tl+ flux (F380Y/beta4) 0.144
